Assay outcomes as filed in PubChem BioAssay.
DT40 TDP1 CPT: DT40-hTDP1 cell growth loss with CPT. Potency, µM (titrated, usually from 46.2 µM), without a hit: top-dose activity change, negative = growth inhibition, most hits filed as inhibitors. chicken DT40 Tdp1-/-;hTDP1 cells + 20 nM CPT, ATP luminescence, 48 h. actives 12% (n = 420,000); note: potency is the fitted concentration of half-maximal effect; nearly all actives have a fitted effect of over 55% in size
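Cell growth measured by CellTiter-Glo luminescence after a minimum 48 h, 37 C compound exposure with 20 nM CPT in Tdp1-knockout DT40 cells stably expressing hTDP1, seeded 400/well; qHTS titration format.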
DT40 TDP1 no CPT: qHTS for Inhibitors of human tyrosyl-DNA phosphodiesterase 1 (TDP1): qHTS in cells in absence of CPT. DT40 Tdp1-/- hTDP1 cells, no CPT, ATP luminescence, 48 h. actives 15% (n = 420,000). Potency, µM (doses to about 46.2 µM), without a hit: at the top dose activity change, negative = growth inhibition, hits mostly inhibitors; note: potency is the fitted concentration of half-maximal effect; nearly all actives have a fitted effect of over 55% in size
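Chicken DT40 Tdp1-/- cells stably complemented with human TDP1 were seeded at 400 cells/well with DMSO in place of 20 nM camptothecin. After compound pinning, cells grew at least 48 hr at 37 °C; viability read by CellTiter-Glo luminescence.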
HT1080NT lethal: kills 2HG-producing HT-1080-NT fibrosarcoma cells; AID 686970; Potency, µM (titrated, usually from 46.1 µM), for inactives: at the highest dose activity, negative = less viability, most hits filed as cytotoxic; actives 1.6% (n = 360,000); HT-1080-NT fibrosarcoma viability, CellTiter-Glo ATP luminescence, 48 h;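 note: NT is the 2HG producing partner of a matched IDH1 knockdown line; potency is the fitted concentration of half-maximal effect; 0% = DMSO-treated cells and -100% = media-only wells without cells; nearly all actives have a fitted effect of over 55% in size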
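A 48-hour cytotoxicity screen used HT-1080-NT cells plated 2 hours before compound delivery. ATP-based CellTiter-Glo luminescence measured viability, normalized to DMSO and no-cell controls.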
HT1080 IDH1KD tx: toxicity to HT-1080 IDH1 knockdown cells (counter line); HT-1080 IDH1 knockdown viability, ATP luminescence, 48 h; Potency, µM (titrated, usually from 46.1 µM), inactives show at the top dose activity, negative = toxicity, most hits filed as cytotoxic; actives 2% (n = 360,000);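 note: potency is the fitted concentration of half-maximal effect; 0% = DMSO wells and -100% = cell-free medium wells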
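Viability of IDH1-knockdown HT-1080 fibrosarcoma cells was assessed by CellTiter-Glo after 48 h at 37 °C with titrated compound; concentration-effect curves were classified by fit quality and response size.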
IL-1B inflam inh: blocks inflammasome-driven IL-1 beta release; THP-1 LPS/ATP IL-1B secretion, AlphaLISA, 16 h; stronger effect = lower value; AID 743279; actives 4.7% (n = 360,000); activity change, % at 57.5 µM; in the data active = activity change below about -50%; inconclusive = mostly about -30% to -49%
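THP-1 cells pretreated 1 hr with compounds (up to 57.5 uM final), then stimulated with LPS (250 ng/mL final) plus ATP (1.25 mM final); secreted IL-1B measured by AlphaLISA after 16 hr, decreased signal indicating inhibition.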
* hit, by the source's call. Sampled rows, rich in hits. Any-hit rate of the full collection: about 19%. Unless noted, calls come from the whole dose curve; as a rule, active = well fitted curve in the direction sought with a large enough effect; inconclusive = small, poorly fitted or top-dose-only effect, or another doubt; inactive = no such curve, though single readings can be large; an effect the other way counts as inactive or inconclusive. Unless noted, % is set by controls: 0 for no effect and ±100 for the full control effect.

For COc1ccccc1CNC(=O)c1oc2ccc(S(=O)(=O)N3CCCCC3)cc2c1C the results were DT40 TDP1 CPT 6.51µM* and DT40 TDP1 no CPT 7.31µM*.
`Cc1cc(Cl)c(S(=O)(=O)N2CCN(c3ccccn3)CC2)cc1OCC(=O)NC1CCCCC1` gave DT40 TDP1 CPT inconclusive, DT40 TDP1 no CPT 20.6µM*, HT1080NT lethal inconclusive, HT1080 IDH1KD tx -8.5% and IL-1B inflam inh inconclusive.
CCOC(=O)c1c(NC(=O)CSc2ncccn2)sc(C(=O)NC)c1C was read as DT40 TDP1 CPT inconclusive, DT40 TDP1 no CPT inconclusive, HT1080NT lethal -1.2%, HT1080 IDH1KD tx 0.1% and IL-1B inflam inh 22.0.
For CC(=O)N1CCc2cc(S(=O)(=O)N3CCc4ccccc43)ccc21 the results were DT40 TDP1 CPT 13µM*, DT40 TDP1 no CPT inconclusive, HT1080NT lethal 0.0%, HT1080 IDH1KD tx -18.0% and IL-1B inflam inh 6.6.
For CC1CCC(NC(=O)c2cccc(S(=O)(=O)N3CCN(c4ccc(F)cc4)CC3)c2)CC1 (centres undefined) the results were DT40 TDP1 CPT inconclusive, DT40 TDP1 no CPT 9.2µM*, HT1080NT lethal 2.6%, HT1080 IDH1KD tx 1.1% and IL-1B inflam inh 12.4.
`O=C(c1ccco1)N1CC2(CC(c3ccc(Cl)cc3)=NO2)CN1Cc1ccc(Br)cc1` (centres undefined) gave DT40 TDP1 CPT 20.6µM*, DT40 TDP1 no CPT inconclusive, HT1080NT lethal 5.8%, HT1080 IDH1KD tx 8.7% and IL-1B inflam inh -17.4.
`O=C(NCC1CCCO1)c1ccc2c(c1)N(Cc1ccccc1)C(=O)CS2=O` (centres undefined) gave DT40 TDP1 CPT 14.6µM*, DT40 TDP1 no CPT inconclusive, HT1080NT lethal -0.4%, HT1080 IDH1KD tx 2.8% and IL-1B inflam inh -7.7.
CC1CCN(CC(O)COCCOc2ccc(Br)cc2)CC1 (centres undefined) was read as DT40 TDP1 CPT -19.8%, DT40 TDP1 no CPT inconclusive, HT1080NT lethal -4.4%, HT1080 IDH1KD tx -4.1% and IL-1B inflam inh -7.8.
Screening CC(=O)N1CCc2cc(Br)cc(S(=O)(=O)CCC(=O)N3CCN(c4ccc(F)cc4)CC3)c21 returned DT40 TDP1 CPT -15.7% and DT40 TDP1 no CPT inconclusive.
For CCCNC(=O)C1(C)CCN1C(=O)Cc1ccc(C(C)C)cc1 (centres undefined) the results were DT40 TDP1 CPT -27.1%, DT40 TDP1 no CPT inconclusive, HT1080NT lethal 17.1%, HT1080 IDH1KD tx 2.1% and IL-1B inflam inh 41.0.
`Cc1ccc2oc(C(Cl)(Cl)Cl)cc(=O)c2c1` gave DT40 TDP1 CPT 4.61µM*, DT40 TDP1 no CPT 5.8µM*, HT1080NT lethal 10µM*, HT1080 IDH1KD tx inconclusive and IL-1B inflam inh -99.9*.
O=C(NCc1cccc(Cl)c1)c1ccc(NC(=O)N2CC3CCCN3c3ccccc32)cc1 (centres undefined) was read as DT40 TDP1 CPT 23.1µM* and DT40 TDP1 no CPT 13µM*.
COCCN(C(=O)c1ccccc1OC1CCN(S(C)(=O)=O)CC1)C(C)C was read as DT40 TDP1 CPT -2.5%, DT40 TDP1 no CPT inconclusive, HT1080NT lethal -1.9%, HT1080 IDH1KD tx 1.6% and IL-1B inflam inh 5.9.
For CCOc1ccc(C(=O)Nc2cccc(-c3nc4cc(Cl)cc(Cl)c4o3)c2)cc1 the results were DT40 TDP1 CPT -21.2% and DT40 TDP1 no CPT -11.9%.
`CSc1ccccc1-n1nnnc1SCC(=O)Nc1cc(C)ccc1C` gave DT40 TDP1 CPT -18.1%, DT40 TDP1 no CPT inconclusive, HT1080NT lethal 7.5%, HT1080 IDH1KD tx -2.0% and IL-1B inflam inh -51.2*.
For Cc1cccc(NC(=O)CCN2C(=O)C3C4C=CC(C4)C3C2=O)n1 (centres undefined) the results were DT40 TDP1 CPT 16.4µM*, DT40 TDP1 no CPT 23.1µM*, HT1080NT lethal 21.3%, HT1080 IDH1KD tx 26.7% and IL-1B inflam inh 5.2.
